Screening data (PubChem)
Only some compounds are listed: those with a hit (about 13% of all), similar ones and a draw of the others.
USP10 inh = inhibitors of human USP10 deubiquitinase; Ubiquitin carboxyl-terminal hydrolase 10 (Homo sapiens), Q14694; purified USP10, Ub-rhodamine fluorescence, 60 min; inhibition, % at 20 µM; hit rate 1.1% among 47,000
USP28 inh = inhibitors of human USP28 deubiquitinase; Ubiquitin carboxyl-terminal hydrolase 28 (Homo sapiens), Q96RU2; purified USP28, Ub-rhodamine cleavage fluorescence, 30 min; inhibition, % at 25 µM; hit rate 3% among 47,000
USP30 block = inhibitors of human USP30 deubiquitinase. Ubiquitin carboxyl-terminal hydrolase 30 (Homo sapiens), Q70CQ3. purified USP30, Ub-rhodamine cleavage fluorescence. inhibition, % at 25 µM. hit rate 5.3% among 47,000. AID 1645860, 2021
USP7 block = inhibitors of human USP7 deubiquitinase | Ubiquitin carboxyl-terminal hydrolase 7 (Homo sapiens), Q93009 | purified USP7, Ub-rhodamine cleavage fluorescence | inhibition, % at 20 µM | hit rate 0.3% among 47,000 | AID 1645854, 2021
USP8 inh = inhibitors of human USP8 deubiquitinase; purified USP8, Ub-rhodamine cleavage fluorescence, 30 min; hit rate 4.2% among 47,000; inhibition, % at 20 µM; AID 1645853, 2021; Ubiquitin carboxyl-terminal hydrolase 8 (Homo sapiens), P40818
USP17 block = inhibitors of human USP17 deubiquitinase | Ubiquitin carboxyl-terminal hydrolase 17-like protein 5 (Homo sapiens), A8MUK1 | inhibition, % at 50 µM | AID 1645855, 2021 | purified USP17, Ub-rhodamine cleavage fluorescence, 3 h | hit rate 6.5% among 47,000
Active calls of the source: *; i = inactive; nt = no result shown. Cut-off read from the data, not from the text of the source: active = inhibition above about 30%; inactive = the rest.

SMILES | USP10 inh | USP28 inh | USP30 block | USP7 block | USP8 inh | USP17 block
COc1ccc(/C=C/C(=O)Nc2ccc3c(c2)OCCO3)cc1 | -2.3 | nt | nt | -0.7 | -1.9 | -3.0
O=C(NCc1ccc(Cl)cc1)c1cnc(N2CCOCC2)nc1 | -5.1 | 5.7 | 2.7 | -8.5 | -1.7 | 18.3
CCOc1ccc(S(=O)(=O)NCc2ccccc2Cl)c2ccccc12 | 14.5 | 20.2 | 45.4* | 16.1 | 30.4* | 32.2*
Cc1cc(-c2cnc(NCc3cccc(F)c3)nc2-c2ccco2)on1 | 15.2 | 26.2 | 8.9 | 9.0 | 17.3 | 40.9*
COc1cccc(-n2nnc(-c3nnc(-c4ccccc4C)o3)c2C)c1 | 5.2 | 1.8 | 48.8* | -32.9 | -17.4 | -1.7
Cc1cccc(NC(=O)c2nc3c(=O)[nH]c4cc(C)ccc4n3n2)c1 | 10.0 | -10.6 | -173.7 | 0.7 | -35.0 | 34.7*
COc1ccc(C)cc1N(C)C(=O)c1noc2c1CCc1sccc1-2 | 2.0 | 22.4 | 30.4* | 1.8 | 9.9 | 20.9
Cc1cc(OCC(=O)Nc2ccccc2C(=O)Nc2ccccc2)ccc1Cl | 34.9* | -6.0 | 3.6 | 9.8 | 20.8 | 2.6
COc1ccc(NC(=O)COc2ccc(F)cc2C(C)=O)cc1S(=O)(=O)N1CCOCC1 | -2.5 | 9.8 | -0.2 | -4.4 | 3.2 | 2.4
CCc1nn2c(CNC(=O)c3cccnc3)c(-c3ccccc3)nc2s1 | -1.0 | -9.0 | -1.2 | -2.8 | 0.3 | -3.8
O=C(C1CC1)N1CCCCCC1C1CCNCC1 (centres undefined) | 0.3 | 1.3 | -6.9 | -0.4 | 14.0 | 0.9
O=C(NCc1ccc(Br)cc1)c1ccc(-c2cccnc2)nc1 | 2.3 | 29.7 | 55.2* | 2.6 | 4.5 | 29.5
COc1cccc(N(C(=O)COc2cccc(F)c2)c2nc3ccccc3s2)c1 | -5.1 | -45.3 | -137.7 | -1.7 | 2.1 | -5.5
O=C(c1cnco1)N1CCCCC1c1ncc(Cc2ccc(F)cc2)o1 (centres undefined) | -4.7 | 0.1 | -0.4 | -8.2 | -28.2 | -6.3
COc1ccc(-c2csc(N)n2)c2ccccc12 | -3.3 | -11.4 | -88.9 | -11.0 | 83.1* | 24.0
CC1=CC2N(c3ccccc31)C(C(=O)C(C)(C)C)C(C(=O)c1ccc3c(c1)OCO3)C21C(=O)Nc2ccccc21 (centres undefined) | -3.3 | -22.1 | -183.5 | -7.0 | 68.3* | 21.7
Cc1cccc(C(=O)NCc2noc(-c3ccccc3)n2)c1 | -0.5 | 14.0 | 10.2 | 3.5 | 11.4 | 11.6
CC(C)(C)c1ccc(NC(=O)CCn2ccc(=O)[nH]c2=O)cc1 | 4.3 | 5.9 | 39.8* | 0.9 | 3.1 | 0.6
CCCSc1nc(N)c2c3c(sc2n1)COC(C)(C)C3 | 3.1 | -10.8 | -13.1 | -1.4 | 3.5 | 46.9*
O=C(Cc1ccccc1)Nc1cc(-c2nc3cnccc3o2)ccc1Cl | 0.2 | -19.2 | -38.7 | 2.8 | -0.6 | 15.0
Cc1ccc(-c2cc3nc(Nc4ccc(C(N)=O)cc4)ccn3n2)cc1 | -5.7 | -21.8 | -108.2 | -6.1 | 71.4* | nt
COc1ccc(Oc2cc3n(c(=O)n2)CCc2cc(OC)c(OC)cc2-3)cc1 | -6.1 | -122.8 | -174.6 | -11.2 | -76.5 | -45.8
Fc1ccc(Cl)cc1-c1nnc(-c2ccc(-n3ccnc3)nc2)o1 | 1.4 | 16.1 | 46.3* | -3.2 | 22.6 | 48.4*
O=C(C1CCN(c2nccc(N3CCCC3)n2)CC1)N1CCC2(CC1)OCCO2 | -5.5 | -39.1 | -176.5 | -5.3 | -30.6 | -56.7
NC1=NC(c2ccccc2)n2c(nc3cc4c(cc32)OCCCO4)N1 (centres undefined) | -1.5 | -1.6 | -9.2 | -7.7 | -8.9 | -3.5
SMILES | USP10 inh | USP28 inh | USP30 block | USP7 block | USP8 inh | USP17 block
COc1ccc(-c2noc(CN(Cc3ccccc3F)S(C)(=O)=O)n2)c(OC)c1 | 0.7 | 7.9 | 9.5 | -1.1 | -2.0 | 2.0
Cc1cc(-c2cccc(S(=O)(=O)N3CCOCC3)c2)n2c(nc3ccccc32)c1C#N | -5.5 | -233.4 | i | nt | -26.6 | -100.5
CC1=C(c2ccc(F)cc2)S(=O)(=O)NC1=NCC(=O)Nc1ccc(F)cc1 | 1.2 | -0.9 | 52.2* | 3.6 | 6.0 | 0.1
COc1ccc(OC)c(Nc2nc(-c3ccc(Cl)cc3)c(C)s2)c1 | 7.7 | 11.1 | 10.0 | 6.8 | 42.1* | 5.1
COc1ccc(NC(=O)N2CC[C@@H]3[C@H]2C(=O)N(C)[C@@H](Cc2ccccc2)C(=O)N3C)cc1 | 0.9 | -9.2 | 0.4 | -8.5 | 2.8 | 0.5
COCCn1c(C)c(C)c(S(=O)(=O)c2ccccc2)c1NC(=O)c1ccccc1OC | 1.8 | 13.8 | 20.2 | -0.6 | 22.1 | 8.4
Cc1csc2nc(COC(=O)c3cccc(NC(=O)C(C)(C)C)c3)cc(=O)n12 | -2.2 | -3.5 | -19.8 | 0.8 | -2.7 | 0.7
CCC(C)(CC(=O)O)CC(=O)Nc1cccc(CO)c1 (centres undefined) | 0.3 | -2.7 | 4.0 | 0.2 | 2.7 | 0.2
Cc1ccccc1OCCCn1c(C2CC(=O)N(Cc3ccccc3)C2)nc2ccccc21 (centres undefined) | 18.2 | 15.2 | 48.6* | -4.3 | 9.4 | 18.6
Cn1cccc1C(=O)Nc1cnn(-c2ncc(N3CCCCC3)cn2)c1 | -0.6 | -34.1 | -80.4 | 3.2 | -33.4 | -32.2
O=C(NCc1ccc(-c2nc3cnccc3o2)cc1)c1cc2ccccc2o1 | -4.0 | 0.0 | -14.4 | 11.7 | -16.5 | 80.5*
CC(C)c1cc2c(c(O)c1O)[C@@]13CCCC(C)(C)[C@@H]1C[C@@H]2OC3=O | 7.3 | 32.6* | 11.1 | -1.6 | 2.8 | 73.5*
CC1OC(OCC2OC(Oc3c(-c4ccc(O)c(O)c4)oc4cc(O)cc(O)c4c3=O)C(O)C(O)C2O)C(O)C(O)C1O (centres undefined) | -2.8 | 2.2 | 0.4 | -1.2 | -4.3 | 2.7
CC1=CN2C(=N)/C(=C/c3cn(Cc4ccccc4C)c4ccccc34)C(=O)N=C2S1 | -6.9 | -128.4 | i | -133.7 | -70.2 | -124.8
COc1ccc(-c2cc(=O)c3cc(OC(=O)C4CCCCC4)ccc3o2)cc1 | 5.4 | 6.8 | 1.4 | 6.7 | 15.5 | -37.5
O=C(C1CCCC1)N1CCCC1c1ccnc(Nc2ccccn2)n1 (centres undefined) | 0.7 | -9.7 | -17.5 | -8.7 | -7.0 | -2.9
CCOc1ccc2[nH]c3c(=O)n(CCN4CCNCC4)cnc3c2c1 | -5.7 | 7.4 | 4.8 | 0.1 | -5.0 | 2.3
NS(=O)(=O)c1ccc(NC(=O)c2sccc2Oc2ccc(F)cc2[N+](=O)[O-])cc1 | 5.0 | 32.3* | 60.8* | 5.4 | -3.8 | 54.9*
COCCCNC(=O)c1ccc(-c2ccc(N3CCCCC3)nc2)cc1 | 12.1 | 18.4 | 17.2 | -9.2 | 36.9* | 11.5
Cc1cccc(C)c1NC(=O)c1ccn(COc2ccccc2)n1 | -0.8 | 36.0* | 15.0 | -1.2 | 2.8 | -0.6
O=C(NCc1ccccn1)c1ccc(-c2ccc(N3CCSCC3)nc2)cc1 | 0.0 | 32.7* | 82.3* | 4.2 | 2.5 | 59.6*
COc1cc(O)c2c(O)c3c(cc2c1)C[C@@]1(O)CC(=O)C(C(N)=O)=C(O)[C@@]1(O)C3=O | 10.7 | 41.3* | -120.2 | 65.2* | -8.6 | 30.3*
